A short description of this assay: NCI Yeast Anticancer Drug Screen. Data for the wt2 strain (AID 169).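 Note: 0% = growth of vehicle-treated yeast cultures.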 As to conditions: S. cerevisiae wt2 strain growth inhibition, hits give high values. The method, then:
Growth inhibition of yeast strains with defined genetic alterations is measured as a screen for potential anti-cancer activity. Selected strains with alterations in DNA damage repair or cell cycle control were exposed to compounds and growth inhibition was measured relative to vehicle treated controls. The strain used in this assay is wt2

The structures appear in SMILES notation. About 79,000 compounds went through this panel and 15% of them were active in at least one assay; those are over-represented in the sample as a whole. A number with no mark means an inactive call. Activity calls are given as the source filed them. Cut-off read from the data, not from the text of the source: active = growth inhibition above about 70%; inactive = the rest.

Turning to `CCOC(=O)c1c[nH]c2cc(C(F)(F)F)ccc2c1=O`, the growth inhibition (at 1.2 µM) was -3%; the growth inhibition (at 3.7 µM) was -8%; the growth inhibition (at 11.0 µM) was -9%; the growth inhibition (at 33.0 µM) was -10%; the growth inhibition (at 100.0 µM) was -10%.
As to `Fc1ccccc1-c1ncc(-c2ccccc2)o1`, the growth inhibition is, setting by setting: (at 1.2 µM) -1%; (at 3.7 µM) -3%; (at 11.0 µM) -10%; (at 33.0 µM) -2%; (at 100.0 µM) 28%.
The corresponding values for `CCCCCC(C)c1ccc(O)c(C)c1` (stereo not given) are 4%, -2%, -6%, 0% and 99% (active).
The corresponding values for `CCC(C)c1ccc(O)c(C(C)CC)c1` (stereo not given) are -3%, -13%, -11%, -1% and 98% (active).
The corresponding values for `CCSC1=C(C)C(=O)c2ccccc2C1=O` are 18%, 11%, 6%, 20% and 98% (active).
As to `c1ccc2nc3c(ccc4ccccc43)cc2c1`, the growth inhibition by setting is: (at 1.2 µM) 18%; (at 3.7 µM) 16%; (at 11.0 µM) 64%; (at 33.0 µM) 94% (active); (at 100.0 µM) 89% (active).
The corresponding values for `Cc1ccc(S(=O)(=O)NC2CCCCCCC2)cc1` are -4%, -17%, -23%, 23% and 98% (active).
The corresponding values for `CC(C)N1CSC(=S)N(Cc2ccccc2)C1` are 0%, 7%, 23%, 55% and 67%.

The values above are taken from PubChem BioAssay (NCI).
